Columns and labels:
Assay in all cases: log2 ratio of Biotin-Ahx-Ub-VS probe labelling (fragment/DMSO); higher = less target engagement (more negative = stronger competition), active = hit call of the paper (q ≤ 0.05, log2 ratio ≤ -1)
Settings in all cases: compound concentration: 200 uM; treatment time: 3 h
ALG13 = biological target: T1, ALG13 (UniProt Q9NP73)
T1 sequence (whole entry): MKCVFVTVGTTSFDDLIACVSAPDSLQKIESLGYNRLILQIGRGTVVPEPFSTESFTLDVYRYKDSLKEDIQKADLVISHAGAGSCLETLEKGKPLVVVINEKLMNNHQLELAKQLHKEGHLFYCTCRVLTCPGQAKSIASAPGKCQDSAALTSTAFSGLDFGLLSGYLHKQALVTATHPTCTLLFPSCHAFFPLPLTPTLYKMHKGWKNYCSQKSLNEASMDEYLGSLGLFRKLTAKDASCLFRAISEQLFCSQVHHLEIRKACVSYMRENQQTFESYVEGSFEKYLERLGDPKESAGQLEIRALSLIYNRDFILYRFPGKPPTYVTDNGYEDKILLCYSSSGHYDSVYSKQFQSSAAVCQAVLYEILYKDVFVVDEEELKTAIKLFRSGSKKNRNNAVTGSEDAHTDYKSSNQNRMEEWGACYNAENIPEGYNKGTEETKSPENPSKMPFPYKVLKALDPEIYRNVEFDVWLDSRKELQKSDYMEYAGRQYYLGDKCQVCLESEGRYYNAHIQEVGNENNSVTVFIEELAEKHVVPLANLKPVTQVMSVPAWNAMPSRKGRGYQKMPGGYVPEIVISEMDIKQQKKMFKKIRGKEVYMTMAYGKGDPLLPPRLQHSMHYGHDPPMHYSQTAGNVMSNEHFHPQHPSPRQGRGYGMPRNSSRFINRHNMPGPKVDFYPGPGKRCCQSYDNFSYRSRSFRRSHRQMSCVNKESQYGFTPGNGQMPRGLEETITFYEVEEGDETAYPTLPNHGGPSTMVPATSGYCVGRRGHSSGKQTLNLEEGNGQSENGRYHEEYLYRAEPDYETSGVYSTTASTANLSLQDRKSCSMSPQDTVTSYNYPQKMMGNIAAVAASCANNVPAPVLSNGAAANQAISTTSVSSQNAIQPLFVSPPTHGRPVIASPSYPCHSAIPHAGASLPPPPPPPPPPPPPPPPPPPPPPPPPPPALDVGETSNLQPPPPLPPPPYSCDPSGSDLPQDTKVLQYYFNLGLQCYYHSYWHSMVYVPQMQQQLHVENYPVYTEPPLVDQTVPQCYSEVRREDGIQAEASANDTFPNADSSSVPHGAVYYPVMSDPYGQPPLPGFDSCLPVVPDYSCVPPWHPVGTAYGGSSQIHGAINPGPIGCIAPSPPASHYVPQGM
Method in brief: (§1)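 The table lists average log2 ratios of fragment over vehicle, from an unpaired t-test on global-median-normalised Spectronaut label-free quantities. Proteins with ≥2 unique peptides were used. Samples were HEK293T lysate (495 µg) treated in triplicate with fragment at 200 µM or vehicle for 3 h, then with Biotin-Ahx-Ub-VS (0.5 µM final) for 1 h, with labelled DUBs NeutrAvidin-enriched and run by diaPASEF LC-MS/MS.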

ATXN3 = ATXN3 (UniProt P54252)
Method in brief: as §1

BAP1 = biological target: T2, BAP1 (UniProt Q92560)
T2 sequence (whole entry): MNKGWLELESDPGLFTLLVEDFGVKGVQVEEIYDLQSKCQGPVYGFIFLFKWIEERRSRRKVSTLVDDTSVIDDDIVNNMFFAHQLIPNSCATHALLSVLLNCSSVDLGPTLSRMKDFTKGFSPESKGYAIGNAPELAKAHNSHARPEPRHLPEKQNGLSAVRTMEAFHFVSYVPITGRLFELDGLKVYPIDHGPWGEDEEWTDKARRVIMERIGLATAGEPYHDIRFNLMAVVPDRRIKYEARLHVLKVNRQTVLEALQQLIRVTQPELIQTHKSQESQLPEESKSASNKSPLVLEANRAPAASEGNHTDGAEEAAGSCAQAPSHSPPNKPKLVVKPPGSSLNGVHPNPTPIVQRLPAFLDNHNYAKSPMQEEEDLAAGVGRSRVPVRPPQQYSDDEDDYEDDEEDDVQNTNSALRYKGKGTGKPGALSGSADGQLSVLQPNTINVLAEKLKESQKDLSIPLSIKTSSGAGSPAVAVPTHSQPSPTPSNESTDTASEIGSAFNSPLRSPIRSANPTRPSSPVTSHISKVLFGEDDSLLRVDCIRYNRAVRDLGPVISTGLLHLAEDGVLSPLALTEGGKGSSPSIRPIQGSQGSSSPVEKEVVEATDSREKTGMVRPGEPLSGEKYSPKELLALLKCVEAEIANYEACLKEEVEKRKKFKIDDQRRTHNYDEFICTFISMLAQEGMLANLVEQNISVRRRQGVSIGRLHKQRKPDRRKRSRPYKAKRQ
Method in brief: as §1

EIF3F = EIF3F (UniProt O00303)
Method in brief: as §1

EIF3H = EIF3H (UniProt O15372)
Method in brief: as §1

FAM105A = biological target: T3, FAM105A (UniProt Q9NUU6)
T3 sequence (whole entry): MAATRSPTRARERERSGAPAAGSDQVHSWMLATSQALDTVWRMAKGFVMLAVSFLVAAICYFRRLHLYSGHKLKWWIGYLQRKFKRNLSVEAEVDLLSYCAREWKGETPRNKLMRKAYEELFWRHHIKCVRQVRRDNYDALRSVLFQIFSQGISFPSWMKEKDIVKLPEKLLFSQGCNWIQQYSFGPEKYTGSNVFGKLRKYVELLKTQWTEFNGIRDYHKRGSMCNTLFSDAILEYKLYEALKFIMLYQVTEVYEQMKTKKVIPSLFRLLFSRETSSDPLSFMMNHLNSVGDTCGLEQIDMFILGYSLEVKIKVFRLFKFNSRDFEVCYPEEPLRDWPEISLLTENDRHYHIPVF
Method in brief: as §1

OTUB1 = OTUB1 (UniProt Q96FW1)
Method in brief: as §1

OTUD4 = biological target: T4, OTUD4 (UniProt Q01804)
T4 sequence (whole entry): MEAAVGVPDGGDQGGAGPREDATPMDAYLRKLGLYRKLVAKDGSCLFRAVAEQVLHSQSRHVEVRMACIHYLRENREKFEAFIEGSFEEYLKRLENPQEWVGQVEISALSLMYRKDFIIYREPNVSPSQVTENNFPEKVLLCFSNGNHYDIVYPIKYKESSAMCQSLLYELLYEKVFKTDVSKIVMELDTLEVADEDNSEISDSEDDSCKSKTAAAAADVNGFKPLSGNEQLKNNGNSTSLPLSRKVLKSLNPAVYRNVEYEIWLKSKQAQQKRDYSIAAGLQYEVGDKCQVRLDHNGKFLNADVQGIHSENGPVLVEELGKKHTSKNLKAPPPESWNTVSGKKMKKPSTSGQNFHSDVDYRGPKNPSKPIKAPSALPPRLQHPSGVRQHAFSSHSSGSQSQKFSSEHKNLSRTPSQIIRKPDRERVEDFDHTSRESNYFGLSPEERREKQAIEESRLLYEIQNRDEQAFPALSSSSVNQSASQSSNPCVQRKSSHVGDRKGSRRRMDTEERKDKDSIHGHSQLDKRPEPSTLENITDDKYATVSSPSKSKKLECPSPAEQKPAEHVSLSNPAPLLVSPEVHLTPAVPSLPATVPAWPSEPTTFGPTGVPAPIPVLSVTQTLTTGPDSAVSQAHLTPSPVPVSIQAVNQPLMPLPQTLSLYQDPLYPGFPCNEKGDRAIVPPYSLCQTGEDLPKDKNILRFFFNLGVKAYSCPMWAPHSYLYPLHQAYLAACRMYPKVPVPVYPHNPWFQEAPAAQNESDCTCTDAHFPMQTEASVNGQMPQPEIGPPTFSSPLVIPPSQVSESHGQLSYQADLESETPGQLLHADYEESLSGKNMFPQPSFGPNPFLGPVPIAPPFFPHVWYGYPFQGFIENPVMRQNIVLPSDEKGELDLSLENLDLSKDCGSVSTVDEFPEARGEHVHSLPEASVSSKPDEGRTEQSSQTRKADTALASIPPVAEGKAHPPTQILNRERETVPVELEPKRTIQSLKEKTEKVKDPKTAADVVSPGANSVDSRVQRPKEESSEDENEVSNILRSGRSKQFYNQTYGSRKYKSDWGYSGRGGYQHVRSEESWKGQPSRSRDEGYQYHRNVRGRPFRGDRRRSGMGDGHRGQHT
Method in brief: as §1

OTUD5 = biological target: T5, OTUD5 (UniProt Q96G74)
T5 sequence (whole entry): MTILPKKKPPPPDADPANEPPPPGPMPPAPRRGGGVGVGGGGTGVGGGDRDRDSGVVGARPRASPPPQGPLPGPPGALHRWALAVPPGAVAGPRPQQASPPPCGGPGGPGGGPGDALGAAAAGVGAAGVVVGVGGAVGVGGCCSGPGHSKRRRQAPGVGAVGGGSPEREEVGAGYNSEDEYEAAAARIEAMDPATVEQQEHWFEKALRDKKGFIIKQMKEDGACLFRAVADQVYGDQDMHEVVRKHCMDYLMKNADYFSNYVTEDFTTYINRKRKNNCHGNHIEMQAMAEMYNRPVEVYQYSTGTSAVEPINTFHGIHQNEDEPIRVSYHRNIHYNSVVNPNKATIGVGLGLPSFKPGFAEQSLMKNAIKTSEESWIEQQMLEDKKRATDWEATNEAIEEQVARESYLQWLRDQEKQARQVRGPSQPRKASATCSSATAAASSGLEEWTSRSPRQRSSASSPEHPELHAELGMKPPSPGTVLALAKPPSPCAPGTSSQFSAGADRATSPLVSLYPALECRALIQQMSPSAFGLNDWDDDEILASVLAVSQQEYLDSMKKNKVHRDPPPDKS
Method in brief: as §1

Measured: log2 ratio of Biotin-Ahx-Ub-VS probe labelling

Sequence of OTUB1 (Q96FW1 whole entry): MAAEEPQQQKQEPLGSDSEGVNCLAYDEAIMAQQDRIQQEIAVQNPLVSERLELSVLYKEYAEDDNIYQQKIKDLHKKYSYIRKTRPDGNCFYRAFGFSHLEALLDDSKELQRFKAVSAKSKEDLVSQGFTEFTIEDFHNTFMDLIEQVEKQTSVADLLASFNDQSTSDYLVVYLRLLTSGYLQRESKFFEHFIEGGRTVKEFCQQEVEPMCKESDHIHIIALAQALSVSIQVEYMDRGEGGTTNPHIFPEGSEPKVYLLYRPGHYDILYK
Sequence of EIF3F (O00303 whole entry): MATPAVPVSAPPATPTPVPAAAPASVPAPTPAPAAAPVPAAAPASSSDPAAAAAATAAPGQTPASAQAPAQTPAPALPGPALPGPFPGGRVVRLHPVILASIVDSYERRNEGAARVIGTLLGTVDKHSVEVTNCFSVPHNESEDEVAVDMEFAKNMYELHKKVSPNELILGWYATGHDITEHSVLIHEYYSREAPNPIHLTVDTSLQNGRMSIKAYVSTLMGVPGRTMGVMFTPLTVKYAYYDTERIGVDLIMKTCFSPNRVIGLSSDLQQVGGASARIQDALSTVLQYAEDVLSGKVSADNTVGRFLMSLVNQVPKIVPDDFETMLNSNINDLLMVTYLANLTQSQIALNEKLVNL
Sequence of ATXN3 (P54252 whole entry): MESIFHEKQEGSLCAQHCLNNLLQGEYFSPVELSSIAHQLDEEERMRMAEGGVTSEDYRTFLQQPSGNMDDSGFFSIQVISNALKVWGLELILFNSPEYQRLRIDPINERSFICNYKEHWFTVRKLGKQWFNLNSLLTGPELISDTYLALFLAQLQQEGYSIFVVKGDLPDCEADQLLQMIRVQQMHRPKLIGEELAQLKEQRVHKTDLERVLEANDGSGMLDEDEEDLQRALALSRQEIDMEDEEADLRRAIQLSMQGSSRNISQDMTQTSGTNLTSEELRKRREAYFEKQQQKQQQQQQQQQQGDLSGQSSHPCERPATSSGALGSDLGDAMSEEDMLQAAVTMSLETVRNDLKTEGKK
Sequence of EIF3H (O15372 whole entry): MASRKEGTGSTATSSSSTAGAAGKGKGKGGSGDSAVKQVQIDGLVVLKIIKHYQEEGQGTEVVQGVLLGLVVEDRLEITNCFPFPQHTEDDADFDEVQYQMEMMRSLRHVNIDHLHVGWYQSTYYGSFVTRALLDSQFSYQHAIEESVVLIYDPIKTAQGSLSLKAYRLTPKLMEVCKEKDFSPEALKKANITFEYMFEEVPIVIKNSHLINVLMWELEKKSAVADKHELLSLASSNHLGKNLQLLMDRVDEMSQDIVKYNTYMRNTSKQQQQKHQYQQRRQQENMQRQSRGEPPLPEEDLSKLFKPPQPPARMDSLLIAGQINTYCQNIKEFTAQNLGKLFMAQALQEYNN

N#Cc1ccc(Cl)cc1NC(=O)CCl
inactive: ALG13 -0.187 | ATXN3 -0.113 | EIF3F -0.13 | EIF3H 0.269 | FAM105A -0.217 | OTUB1 -0.265 | OTUD5 -0.589
active: BAP1 -4.1 | OTUD4 -1.18

— the supplement of paper PMC11732987, “Enantioselective OTUD7B fragment discovery through chemoproteomics screening and high-throughput optimisation” (Communications Chemistry, 2025)
